In PMC5540273 (PLoS ONE, 2017):
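Further: KINOMEscan kinase panel screen.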

Each molecule was assayed on MARK2. Conditions: concentration: 1 μM, replicates: in singlicate; n = 1.
With `Cc1cc(N2CCC(NS(=O)(=O)c3ccc(F)cc3)CC2)nc(Nc2cccc(C#N)c2)n1.O=C(O)C(F)(F)F` [GSK1653537] the “%Inh” value was 0%. In the case of `N#Cc1ccc(Oc2ccc(Nc3ncnc4cc[nH]c34)cc2Cl)cc1`, the “%Inh” value is reported as 0%. In the case of `CCc1nc(-c2cccc(N(C)S(=O)(=O)c3ccccc3)c2)c(-c2ccnc(Nc3ccc(N4CCN(C(C)=O)CC4)nc3)n2)s1` [GSK1645895], the “%Inh” value is reported as 4%. With `CNc1nccc(-c2c(-c3ccc(F)cc3)ncn2CCCN2CCOCC2)n1` [SB-222516] the “%Inh” value was 9%. In the case of `Cc1ccc(C)c(NC(=O)NCCNc2ccnc(Nc3ccc(F)cc3)n2)c1` [GSK1379878], the “%Inh” value is reported as 0%. For `Cc1cccc(-c2nc(Nc3ccc4[nH]nnc4c3)c3ccccc3n2)n1` [GW867587], the “%Inh” value was 0%. With `COc1ccc(Nc2nccc(N3CCC(NC(=O)c4cccc(NC(C)=O)c4)C3)n2)cc1` (stereo not shown) [GSK1379732] the “%Inh” value was 0%. For `CSc1ccc(NC2=C(c3ccccc3Cl)C(=O)NC2=O)cc1` [SB-342411], the “%Inh” value was 0%. For `C[C@@H]1CCN(C(=O)CO)C[C@@H]1N(C)c1ncnc2[nH]ccc12`, the “%Inh” value was 0%. With `CSc1nn2c(=O)cc(N3CCOCC3)nc2n1Cc1cccc(Cl)c1Cl` [GSK2347225] the “%Inh” value was 0%. For `COc1ccc(-c2oc3ncnc(N)c3c2-c2ccc(OC)cc2)cc1` [SB-589132], the “%Inh” value was 0%. With `COc1ccc(NC(=O)c2ccc(-c3cc(-c4nnc(C)o4)ccc3C)cc2)cc1` [GW595885] the “%Inh” value was 0%. `COC(=O)c1c(-c2ccccc2)c2cc(Cl)ccc2c(=O)n1Cc1ccc(S(C)(=O)=O)cc1` was tested, and the “%Inh” value was 0%.
